Bioassay records from PubChem.
Shown are actives, neighbours in structure and some others; about 3.6% of the full set was active somewhere.
Pf apPOL block = Pf-apPOL DNA polymerase inhibition; Recombinant Pf-apPOL, molecular beacon fluorescence, 1.5 h; inhibition, % at 10 µM; 210,000 compounds, 0.25% hits; AID 1794808
mHTT-CaM PPI inh = mHTT-calmodulin interaction abrogation. inhibition, % at 15 µM. 190,000 compounds, 3.6% hits. AID 1671202. AlphaScreen His-mHTT/GST-CaM binding, luminescence;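 also: 0% = both proteins with DMSO and 100% = one protein alone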
Starred values were filed as active, the others as inactive; . = not tested or not shown; ! = a repeat was not active. Rule as the data show it: active = inhibition above about 50%; inactive = the rest.

SMILES	Pf apPOL block	mHTT-CaM PPI inh
CCc1ccc(NC(=O)c2cncc(-c3ccc(C)cc3)c2)cc1	0	-9
c1ccc(-c2n[nH]c(C3CCCN3Cc3ccco3)n2)cc1 (centres undefined)	3	33
CC1=NN(c2ccccc2)C(=O)/C1=C\c1cc(C)n(-c2cccc([N+](=O)[O-])c2)c1C	4	0
Cn1c(C(=O)NCc2ccccc2)cc2c1CCN(Cc1ccccc1)C2	-1	63*
Cc1ccc(Cl)cc1-c1ccc(/C=C/[N+](=O)[O-])o1	0	77*
COc1ccc(-c2nc(C(=O)NC3CC3)cs2)c(Cl)c1	94*	2
Clc1ccc2c(c1)C1CC(c3cccs3)=NN1C1(CCCC1)O2 (centres undefined)	-6	78*
Cc1cc(=O)oc(C)c1C(=O)NCCCN(CC(C)C)CC(C)C	-16	-15
COc1ccc(-c2nc(C)cc(C)c2CNC(=O)c2cccc(N(C)C)c2)cc1	-10	-4
O=C(CN1CC(c2nc(-c3cccs3)no2)C1)N1CCc2ccccc21	-5	2
CCc1ccc(N(CC)C(=O)c2ccc3[nH]c4c(c3c2)CN(C(C)=O)CC4)cc1	-2	68*
CCN(CC)CCC(c1cc(OC)c(OC)c(OC)c1)c1c(OC)cc(OC)c2c(C)cc(=O)oc12 (centres undefined)	-13	16
O=S(=O)(c1ccc(Cl)cc1)N1CCN(Cc2noc3ccccc23)CC1	-3	-10
COc1ccccc1Oc1coc2c(CN3CCC(C)CC3)c(O)ccc2c1=O	4	-5
CCc1cc2c(=O)c(-c3nc4ccccc4n3C)c(COCC(=O)O)oc2cc1OC(=O)C(C)(C)C	-3	51*
Cc1ccc(C(=O)NC(=NC(C)(C)C)C(Cl)(Cl)Cl)cc1	-6	-2
CCN(CC)CCSc1nc2ccc(OC)cc2[nH]1	5	26
COc1ccc(NC(=O)C(C(=O)Nc2ccc(OC)cc2)C(=O)Nc2ccc(OC)cc2)cc1	-3	13
C(=Nc1cccnc1)c1c[nH]c2ccccc12	.	16
CCc1cccc(NC(=O)c2ccccc2[N+](=O)[O-])c1	-4	2
COc1ccc(-c2csc(/C(C#N)=C/c3ccc(O)c(O)c3)n2)cc1OC	11	81*
Cc1cccc(CNC(=O)CCC(=O)N2CC3CCCN3c3ccccc32)c1 (centres undefined)	-7	41
Cc1ccc(NC(=O)N2CCn3cccc3C2C)cc1F (centres undefined)	79*	5
O=[N+]([O-])c1cccc2c1NC(c1cccc(Cl)c1Cl)C1CC=CC21 (centres undefined)	-3	73*
COc1cc(C(CC(=O)N2CCN(c3ccccc3)CC2)c2c(OC)cc(OC)c3ccc(=O)oc23)cc(OC)c1OC (centres undefined)	-3	71*
SMILES	Pf apPOL block	mHTT-CaM PPI inh
CCOc1ccc(-n2c(=O)c3sccc3n(CC(=O)N3CCCCC3C)c2=O)cc1 (centres undefined)	2	2
CC(C)CC(=O)N1CCc2cn(CC(C)C)c3cccc(c23)C1	-1	41
Cc1c(Cl)cccc1S(=O)(=O)NCCC1CCN(C(=O)c2ccc(F)cc2)CC1	-2	51*
Cc1ccc(Cl)cc1NC1=CC(=NS(=O)(=O)c2cccs2)c2ccccc2C1=O	-6	79*
Cc1ccc(C2CC(C(F)(F)F)n3nc(C(=O)NCCc4ccccc4)cc3N2)cc1 (centres undefined)	5	39
Cc1nc2ncccn2c1-c1csc(N)n1	.	-1
COc1ccccc1CNS(=O)(=O)c1ccc(F)c(C(=O)Nc2ccc(C)c(Cl)c2)c1	0	70*
COc1cccc(N(C(C)=O)C2=C(N3CCCC3)C(=O)c3ccccc3C2=O)c1	-12	99*
c1cc(-c2n[nH]c(C3CCCN(Cc4ccc5cc[nH]c5c4)C3)n2)ccn1 (centres undefined)	3	53*
CC(C)C1N=C(c2ccc3c(c2)OCO3)CC(c2cc(Cl)ccc2O)N1 (centres undefined)	-1	67*
CC(C)Oc1ccc(CNC(=O)c2cccnc2N2CCNC(c3ccccc3)C2)cc1 (centres undefined)	-8	11
Cc1ccc2[nH]cc(CCN3CC(C(=O)Nc4ccc(Cl)cc4)CC3=O)c2c1 (centres undefined)	0	22
O=[N+]([O-])c1cc(C=Nc2cc(-c3ccccc3)ccc2O)c(O)c([N+](=O)[O-])c1	-1	51*
O=c1cc(O)c2sc(Nc3ccc(F)cc3)nc2[nH]1	4	20
O=C(Sc1n[nH]c(=O)[nH]c1=O)c1ccc(Cl)cc1	-4	37
CCc1ccc(NC(=O)CSc2nnc(-c3ccco3)c(-c3ccco3)n2)cc1	0	92*
Cc1cccc(N2C(=O)NC(=O)/C(=C\c3cn(CC(=O)N4CCOCC4)c4ccccc34)C2=O)c1	-5	-2
O=C(Cc1nc(-c2ccccn2)n[nH]1)NC1CC1	-12	100*
Cc1cc(C)n2nc(SCc3c(F)cccc3Cl)nc2n1	-8	14
Cc1ccc(N2NC(=O)/C(=C\c3ccc(Cl)cc3Cl)C2=O)cc1Cl	4	90*
COc1ccc(-c2c(C)c3cc(OCc4ccc([N+](=O)[O-])cc4)ccc3oc2=O)cc1OC	-6	-2
COc1cc(C=C2SC(=S)N(c3ccc(C(=O)O)c(O)c3)C2=O)cc(OC)c1OC	-7	1
O=C1OC(c2cc(Cl)ccc2Cl)=N/C1=C\c1ccco1	86*	3
Cc1cc(=O)n(CC(=O)Nc2ccc(C)c(C)c2)c(N2CCCCC2)n1	1	-6
COc1ccc(CN2CCc3nc(Nc4ccc5c(c4)OCCO5)ncc3C2)cc1OC	1	37
SMILES	Pf apPOL block	mHTT-CaM PPI inh
Cc1cc(C)c(S(=O)(=O)n2cnc3ccccc32)c(C)c1	-2	-4
CN(C)c1oc(COc2ccc(Cl)cc2Cl)nc1S(=O)(=O)c1ccccc1	6	31
Cc1ccccc1CN1Cc2cccc3c2[C@H](C=CC3)CC1=O	-3	100*
COc1ccc(C2CCCN2C(=O)c2cc(C)on2)cc1 (centres undefined)	-2	-9
Cn1nc(COCc2ccccc2F)c2c1CCN(C(=O)c1ccccc1)C2	-4	7
COc1ccccc1C1CC(c2ccc(C)cc2)=NN1C(=O)CN1CCCCC1 (centres undefined)	-5	40
COc1cccc(C2CC(c3ccc(Cl)cc3)=NC(C(C)C)N2)c1O (centres undefined)	-5	18
COc1cccc(CCC(=O)N2CCC(c3nc(C(=O)N4CCCCC4)c(C)o3)CC2)c1	1	7
O=C(c1ccc2c(c1)C1C=CCC1C(c1cccc([N+](=O)[O-])c1)N2)N1CCCCC1 (centres undefined)	-1	81*
Cc1ccccc1NCN1C(=O)S/C(=C\c2ccc(F)cc2)C1=O	-5	28
CCCN1C(=O)Cc2cc(C(=O)N3CCN(c4ccccc4)CC3)ccc21	1	51*
CCCCN1C(=O)C(C)(C(=O)Nc2ccc(C)c(C)c2)Oc2cccnc21 (centres undefined)	-4	-4
O=C1C2CCCCC2C(=O)N1c1ccc(NCc2cccc(F)c2)c([N+](=O)[O-])c1 (centres undefined)	-23	3
O=C(c1ccccc1Cl)N1CCc2c(nc3cc(-c4ccccc4)[nH]n3c2=O)C1	-2	46
Cc1cccc(-n2nc3c(c2NC(=O)c2ccco2)CSC3)c1C	-7	60*
CC(C)NC(=O)Cn1cccc1-c1nc(-c2ccccc2)cs1	-1	-3
CCCCC(=O)NC(c1ccc2c(c1)OCO2)c1cc([N+](=O)[O-])c2cccnc2c1O (centres undefined)	-6	99*
COc1ccc(C)cc1NC(=O)CCC1CCCN(c2cc(NC3CC3)ncn2)C1 (centres undefined)	-8	10
COc1ccccc1Nc1nc(-c2ccccn2)cs1	-7	97*
COc1ccc(-c2nnc(N3CCC(C(=O)N4CCN(c5ccccc5)CC4)CC3)o2)cc1	0	13
